Measurements reported in PubChem BioAssay AID463173 (ICCB-Longwood Screening Facility, Harvard Medical School, 2010).
The campaign covered roughly 52,000 compounds. About 4,300 (8.3%) were called active. This excerpt belongs to a sample that is enriched for actives. Values without a mark were called inactive. Cut-off read from the data, not from the text of the source: active = survival mostly below about 52% (no sharp cut-off); inactive = mostly above about 56%.

Test system: DeltatarO mutant
Test: growth inhibition of S. aureus wild type versus tarO mutant, primary screen, teichoic acid synthesis inhibitors, RN4220, OD600 (AID 463173)
Details: OD600, 18 h, hits give low values, screened at 18.75 µg/mL (by protocol)

Structure (SMILES) | survival
CCCCNC(=O)CCCn1c(=O)c2ccccc2n(Cc2cccc(Cl)c2)c1=O | 100%
CCCCNC(=O)c1ccc2c(c1)NC(=O)C(CS(=O)(=O)Cc1ccc(F)cc1Cl)N2 (stereo unspecified) | 74%
CCOc1ccc(NC(=O)C(C)Sc2nnc3cc(C)c4ccccc4n23)cc1 (stereo unspecified) | 73%
Cc1ccc(NC(=O)n2ncc3c(C)cccc32)c(C)c1 | 85%
C#CCn1c(COc2ccccc2C)nc2ccccc21 | 111%
COc1cc(C(=O)Nc2ccc3nn(-c4ccc(F)cc4)nc3c2)cc(OC)c1OC | 45% (active)
COc1cc([N+](=O)[O-])ccc1NC(=O)N1CCC2(CC1)Nc1ccccc1-n1cccc12 | 37% (active)
CCCn1c2ccccc2c2cnn(CC(=O)NCCc3ccc(C)cc3)c(=O)c21 | 128%
Cc1ccc(-c2noc(-c3cccnc3NCc3ccco3)n2)cc1 | 65%
Cc1nn(-c2ccccc2)c2[nH]c(=O)c(CNCc3cccnc3)cc12 | 102%
CCOC(=O)c1ccc(NC(=O)c2ccc(-c3cccc(Cl)c3C)o2)cc1 | 37% (active)
Cc1ccc(CCNC(=O)c2cc3c(s2)-c2ccccc2OC3)cc1 | 82%
O=S(=O)(c1ccccc1)c1cccc(S(=O)(=O)N2CCCC2)c1 | 86%
O=C(NCC(c1cccnc1)N1CCc2ccccc2C1)C(=O)Nc1ccccc1 (stereo unspecified) | 81%
COc1cc(C(CC(=O)Nc2ncccc2C)N2Cc3ccccc3C2=O)cc(OC)c1OC (stereo unspecified) | 79%
O=C1NC(=O)C2C3c4ccccc4C(c4ccccc43)C12 (stereo unspecified) | 98%
CCc1cc(CC)c(/C=N/NC(N)=O)c(CC)c1/C=N/NC(N)=O | 94%
Cn1c(-c2ccccc2)cnc1NCc1ccccc1O | 46% (active)
CC(=O)c1ccc(NC(=O)CSc2cn(CC(=O)N3CCCCC3)c3ccccc23)cc1 | 63%
COc1ccccc1CNC(=O)C1CCN(S(=O)(=O)c2ccc3[nH]c(=O)ccc3c2)CC1 | 102%
COc1c(C)cccc1C(=O)Nc1ccc(-c2nc3ccccc3s2)c(Cl)c1 | 68%
O=C(COc1ccccc1[N+](=O)[O-])Nc1cc(-c2nc3cc(Cl)ccc3o2)ccc1Cl | 66%
CNC(=O)c1ccc(NC(=O)COc2ccc(-c3nn(C)c(=O)c4ccccc34)cc2)cc1 | 62% (active)

Structure (SMILES) | survival
Cc1ccc(-c2nnn(CC(=O)N(CC(=O)NCC3CCCO3)C3CCN(Cc4ccccc4)CC3)n2)o1 (stereo unspecified) | 83%
COc1cccc(NC(=O)C2CCCN(c3nnc(-n4c(C)ccc4C)s3)C2)c1 (stereo unspecified) | 79%
CCOC(=O)C1CCN(C(=O)Cn2nc(CC)n3c(cc4sccc43)c2=O)CC1 | 134%
Cc1ccc(C)c(Nc2ncnc3onc(C)c23)c1 | 81%
CCc1ccccc1NC(=O)c1cc(-c2ccc(Cl)s2)nc2ccccc12 | 71%
COc1ccc(C(=O)CC2(O)C(=O)N(Cc3ccccc3)c3ccc(Br)cc32)cc1 (stereo unspecified) | 50%
COc1ccc(-n2nc3cc(C)c(NC(=O)c4ccc(-c5ccc(Cl)cc5)o4)cc3n2)cc1 | 45%
Cc1ccc(-c2nc3n(n2)C(c2ccccc2Cl)C=C(c2ccc(Cl)cc2)N3)cc1 (stereo unspecified) | 95%
CCCCn1cc(S(=O)(=O)c2ccc(C)c(C)c2)c(=O)c2cc(F)c(N3CCN(C)CC3)cc21 | 101%
CCOc1ccccc1NC(=O)c1c(NC(=O)c2ccccc2)sc2c1CCCC2 | 58%
CCOC(=O)c1cnc2c(ccc3ccccc32)c1Nc1cccc(C(F)(F)F)c1 | 36% (active)
COc1cccc(NC(=O)c2cn(C3CCCCC3)c(=O)c3c2c2ccccc2n3C)c1 | 75%
CCc1ccc2ncc3c(-c4ccccc4)nn(-c4ccccc4)c3c2c1 | 5% (active)
Nc1ncc(S(=O)(=O)Nc2ccc(OC(F)(F)F)cc2)cn1 | 79%
COc1ccc(C(=O)N2CCC(C(=O)O)CC2)cc1 | 97%
Cc1ccc(NC(=O)CSc2nc3ccccc3c(=O)n2CCC(=O)NC2CCCCC2)cc1C | 86%
COc1cccc(CNc2ncnc3onc(C)c23)c1 | 125%
CCN(C(=O)C1CCCN(c2ncnc3c2nc2n3CCCCC2)C1)c1cccc(Cl)c1 (stereo unspecified) | 82%
Cc1ccc2oc(=O)n(Cc3ccccc3Cl)c2c1 | -3% (active)
CCn1c(=O)cc(SCC(=O)NCCc2ccc(Cl)cc2)c2ccccc21 | 76%
CCOc1ccc(CCNC(=O)CCc2c(C)nc3c(-c4ccccc4)c(C)nn3c2C)cc1OCC | 70%
O=C(NC1CCCCC1)c1ccc2c(c1)N(Cc1ccccc1)C(=O)c1ccccc1S2 | 46% (active)
CCOC(=O)c1c(-c2ccccc2)oc2ccc(NS(=O)(=O)c3ccc(C(C)C)cc3)cc12 | 70%

Structure (SMILES) | survival
CCOC(=O)c1cc(-c2ccc(F)cc2)n(CCC(=O)Nc2ccccc2OC)c1C | 101%
Cc1ccc(CN(C(=O)COc2cccc([N+](=O)[O-])c2)c2ccccn2)o1 | 62%
O=C(CN1N=C(c2ccc(Cl)cc2)CCC1=O)NCCc1ccc(Cl)cc1 | 94%
CCCCN(C)CCNC(=O)c1c2c(nc3ccccc13)C(=O)N(C1CCCCC1)C2 | 102%
CS(=O)(=O)c1ncc(Cl)c(C(=O)N2CCN(c3cccc(Cl)c3)CC2)n1 | 17% (active)
COC(=O)c1c(NC(=O)CCCOc2ccccc2C)sc2c1CCC2 | 4% (active)
COc1ccc(-c2nc(S(=O)(=O)c3ccc(Cl)cc3)c(N3CCCCCC3)o2)cc1 | 76%
CC1OC(Nc2ccc(OC(F)(F)F)cc2)C(O)C(O)C1O (stereo unspecified) | 84%
Cc1cccc(-c2nc(CCNC(=O)c3ccco3)cs2)c1 | -5% (active)
O=C(c1cccs1)N(Cc1cccnc1)c1nc2c(Cl)cccc2s1 | 82%
COc1ccc(C(=O)/C=C/c2cn(CC(O)CN3CCCCCC3)c3ccccc23)cc1OC (stereo unspecified) | 80%
Cc1ccc(NC(=O)CSc2nc3nccnc3c(=O)n2CCc2c[nH]c3ccccc23)c(C)c1 | 45% (active)
COC(=O)Cn1c(CN2CCN(c3ccc(OC)cc3)CC2)nc2c1c(=O)[nH]c(=O)n2C | 88%
COc1cc(OC)cc(-c2nc3nc(C)c(CCC(=O)Nc4ccc(Cl)cc4)c(C)n3n2)c1 | 65%
N#Cc1cc2nc3c(nc2cc1C#N)-c1cccc2cccc-3c12 | 85%
COC(=O)c1ccc(C(=O)OC)c(NC(C)=O)c1 | 73%
Cc1ccc(-c2cn(-c3cccc(Cl)c3)c(S(=O)(=O)CC(=O)Nc3ccccc3F)n2)cc1 | 61%
COc1cccc(CNC(=O)Cc2c(C(=O)O)c(C)cn2C)c1 | 8% (active)
COc1ccccc1-c1nc2c3c(-c4ccccc4)c(-c4ccccc4)oc3ncn2n1 | 70%
Cc1cccc(N(C)S(=O)(=O)c2cc3[nH]c(=O)c(=O)[nH]c3cc2C)c1 | 88%
Cc1ccccc1OCCn1cc(C(=O)C2CCCCC2)c2ccccc21 | 144%
CCc1ccc(-c2nn(CC(=O)NC3CCCC3)c3c2cnc2ccc(F)cc23)cc1 | 105%
CCSc1nc(=O)c2c(n1C)NC(=O)CC2c1ccc(O)cc1OC (stereo unspecified) | 57%

Structure (SMILES) | survival
Cc1cccc(N2CCN(C(=O)CCS(=O)(=O)c3ccc4c(c3)CC(=O)N4C)CC2C)c1 (stereo unspecified) | -2% (active)
CCOc1ccc2nc(Cl)c(C3CC(c4ccc(OC)cc4)=NN3S(C)(=O)=O)cc2c1 (stereo unspecified) | 127%
CCOc1ccc(-n2nc3ccc(NC(=O)c4cccc(F)c4)cc3n2)cc1 | 84%
O=C(CSc1nccn1Cc1ccc(Cl)cc1)NC1CCCC1 | 83%
CCC(=O)N1c2ccccc2CC1C(=O)NCc1cccc(OC)c1OC (stereo unspecified) | 84%
COc1ccc(-c2cc(C(=O)N3CCCCC3C)no2)cc1OC (stereo unspecified) | 58% (active)
Cc1cc(SCC(=O)NCc2ccc(Cl)cc2)nc(=O)[nH]1 | 86%
CC1Cc2ccccc2N1C(=O)c1cnsn1 (stereo unspecified) | 97%
COc1cccc(NC(=O)Cn2c(=O)oc3cc(S(=O)(=O)N4CCCCC4)ccc32)c1 | 112%
CCc1ccccc1NC(=O)CCC(=O)N1CC(C)Oc2ccc(C)cc21 (stereo unspecified) | 62%
CCN(CC)c1cc(C)c2cc(NC(=O)c3cccc(F)c3)ccc2n1 | 42%
O=C(CCC1N=C2c3ccccc3N=C(SCc3ccc(Cl)cc3)N2C1=O)NCCc1ccccc1 (stereo unspecified) | 90%
CCC(C)Nc1ncnc2c1cnn2-c1ccc(F)cc1 (stereo unspecified) | 72%
CCOc1cccc(NC(=O)C2CC(=O)N(C)C(=Nc3cccc(OC)c3)S2)c1 (stereo unspecified) | 82%
O=C(C1CCN(S(=O)(=O)c2ccc(Br)s2)CC1)N1CCN(c2cccc(Cl)c2)CC1 | 76%
CCSc1ncc(Cl)c(C(=O)Nc2nnc(CC)s2)n1 | 72%
COc1ccccc1-c1c(C)nn2c(C(F)(F)F)cc(-c3ccccc3)nc12 | 41%
CN1CCSc2ccc(C(=O)NCc3ccccc3F)cc21 | 134%
Cc1cc(Nc2ccccc2C)nc(-n2nc(C)cc2C)n1 | 83%
O=C(CCC1CCCC1)N1CCc2c([nH]c3ccccc23)C1c1ccc(F)cc1 (stereo unspecified) | 99%
COc1ccc(Cl)cc1N/C=C(/C#N)c1nc2ccccc2n1C | 82%
Cc1cccc(NC(=O)c2sc(-n3nc(C)c(CCC(C)C)c3C)nc2C)c1C | 62%
